Sampled rows, rich in hits. Any-hit rate of the full collection: about 3.5%.
TEAD-YAP inh = TEAD-YAP interaction inhibition; inhibition, % at 9.12 µM; HEK-TIYL cells, TEAD-Gal4/YAP UAS-luciferase luminescence; AID 1259422; hit rate 1.4% among 640,000; in the data active = inhibition above about 32%;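 also: 0% = median of test compound wells and 100% = reference inhibitor wells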
FBW7 activator = human FBW7 E3 ligase activation, primary screen | hit rate 0.13% among 650,000 | AlphaScreen FBW7–phospho-cyclin E peptide binding, activator screen | AID 1259310 | normalized activity (activation), % at 26.1 µM; in the data active = normalized activity above about 1.9%;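 also: purified mutant Fbw7 with reduced substrate affinity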
GPR151 ag = human GPR151 activation | PathHunter beta-arrestin GPR151 cells, luminescence | activation, % at 11.2 µM | hit rate 1% among 650,000; in the data active = activation above about 4.9%;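 also: 0% = median of compound wells and 100% = cells with positive control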
Target sequence (Q8TDV0 whole entry, looked up): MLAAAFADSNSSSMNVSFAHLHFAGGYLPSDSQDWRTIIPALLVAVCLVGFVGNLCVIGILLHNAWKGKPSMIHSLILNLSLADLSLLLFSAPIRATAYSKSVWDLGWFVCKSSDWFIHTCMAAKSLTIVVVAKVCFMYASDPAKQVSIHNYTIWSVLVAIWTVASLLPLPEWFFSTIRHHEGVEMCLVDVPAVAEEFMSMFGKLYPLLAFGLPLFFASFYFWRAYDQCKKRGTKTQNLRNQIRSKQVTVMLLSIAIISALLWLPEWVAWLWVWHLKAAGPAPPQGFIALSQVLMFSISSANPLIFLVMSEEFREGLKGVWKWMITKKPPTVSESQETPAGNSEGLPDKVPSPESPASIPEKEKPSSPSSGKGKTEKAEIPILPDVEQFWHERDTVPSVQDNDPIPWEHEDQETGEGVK
MITF inh = inhibitors of human MITF; hit rate 0.91% among 650,000; AlphaScreen MITF homodimerization, bead proximity signal; O75030; AID 1259374; inhibition, % at 2.6 µM; in the data active = inhibition above about 50%;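 also: 0% = vehicle wells with protein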
GPR151 conf act = confirmation of human GPR151 activators | shares compounds with GPR151 ag | 6,700 tested, under 10 active | GPR151 PathHunter beta-arrestin cells, luminescence, 90 min; % of EA-reagent control over plate median | activation, % at 11.2 µM;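 active = mean percent activation across replicates above the confirmation screen cutoff of 4.91%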
GPR119 ag = GPR119 activation, counter-screen for GPR151 activators; GPR119 PathHunter beta-arrestin cells, luminescence, 90 min; 0 = compound-well median, 100 = enzyme-acceptor control; hit rate 0.3% among 6,700; AID 1508611; activation, % at 11.2 µM; shares compounds with GPR151 ag;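 active = mean percent activation in the counterscreen above 29.09%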;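 also: counterscreen on off-target GPR119 to flag nonselective hits from the GPR151 activator screen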
Numbers without * were called inactive; . = no result given.

SMILES | TEAD-YAP inh | FBW7 activator | GPR151 ag | MITF inh | GPR151 conf act | GPR119 ag
O=C(Nc1cccc(-c2ccc(F)cc2)c1)C1CCCN(C(=O)c2cscn2)C1 (stereo unspecified) | 7 | 0 | 17* | 9 | 0 | -1
Cc1cc(C)nc(N2CC(=O)N(C)C2=N)n1 | -1 | 0 | 5.5* | -8 | 0 | 4
COc1ccc(/C=C/C(=O)Nc2cc([N+](=O)[O-])ccc2OC)cc1Br | 3 | 0 | 5.4* | 15 | 1 | 0
CCn1c(SCc2cccc(Br)c2)nnc1-c1cnccn1 | -5 | 0 | 7.4* | 4 | 0 | -1
O=C(NCCC1CCCCN1S(=O)(=O)c1ccccc1)C(=O)Nc1cccc(F)c1 (stereo unspecified) | -10 | 0 | 1 | -3 | . | .
Cc1ccc(OCC(=O)NNC(=O)C(C)Oc2ccccc2)c(Br)c1 (stereo unspecified) | 6 | 0 | 0 | 18 | . | .
CCCCOc1ccc(NC(=O)C(=O)NC(C)C)cc1 | 7 | 0 | 5.6* | -12 | 0 | 0
O=[N+]([O-])c1cc(CNCc2ccccc2)ccc1N1CCCCC1 | -45 | 0 | 5.6* | 44 | 1 | 6
CCN(CCCNC(=O)c1c(C)cc(=O)oc1C)c1ccccc1 | -10 | 0 | 5.1* | 3 | -1 | -8
O=C(CSc1n[nH]c(-c2ccncc2)n1)c1ccc(Cl)cc1 | 2 | 0 | 5.0* | -12 | -1 | -6
Cc1cc(C)cc(NS(=O)(=O)c2cc3c(cc2Cl)NC(=O)CO3)c1 | -2 | 0 | -1 | 10 | . | .
COc1ccc(CNC(=O)c2noc(C)c2[N+](=O)[O-])cc1 | 9 | 0 | 5.0* | 8 | 0 | 5
COc1cc(N=Cc2c(O)n(-c3ccccc3F)c(=S)[nH]c2=O)cc(OC)c1 | 10 | 0 | 5.4* | 2 | -1 | -5
CCOC(=O)C1=C(C)NC2=C(C(=O)CC(c3ccccc3)C2)C1c1cc(Cl)c(O)c(OC)c1 (stereo unspecified) | 16 | 0 | 0 | 1 | . | .
COC(=O)c1ccc(/C=N/NC(=O)c2cc(-c3cccs3)[nH]n2)cc1 | 11 | 0 | 7.4* | -1 | 0 | 8
CCCn1cc(NC(=O)c2cc3ccccc3o2)cn1 | -55 | 0 | -1 | -9 | . | .
CC1(C)Oc2ccc(C(=O)N3CCCC3)cc2N(CC(=O)NCc2ccccc2)C1=O | -2 | 0 | 6.1* | 8 | 2 | 8
C=CCn1c(CCNC(=O)C(C)C)nc2ccccc21 | -1 | 0 | 7.0* | 5 | 0 | 4
COC(=O)c1ccc(/C=C2/C(=O)NN(c3ccc(C)c(C)c3)C2=O)cc1 | -1 | 0 | 5.2* | 13 | 0 | 0
CC(C)N1C(=O)C(O)(CC(=O)c2ccc3ccccc3c2)c2ccccc21 (stereo unspecified) | 2 | 0 | 6.2* | 6 | -1 | -9
CC(=O)N/C(=N\c1nc(C)cc(C)n1)Nc1cccc(Cl)c1 | 0 | 0 | -1 | -9 | . | .
COc1ccc(N2CCN(C(=O)CN3CCN(c4cc(Cl)ccc4C)CC3)CC2)cc1 | -3 | 0 | 7.2* | -1 | 0 | 6
CCC(C)(C)n1nnnc1C(c1ccc(C)cc1)N1CCN(Cc2cccnc2)CC1 (stereo unspecified) | -12 | 0 | 6.4* | 5 | 0 | 11
CCCOC(=O)c1cccc(NC(=O)COc2ccccc2OC)c1 | -6 | 0 | 1 | -7 | . | .
CN(C)CCCN(CCCN(C)C)Cc1ccc(Cl)cc1 | -8 | 0 | 0 | 37 | . | .
SMILES | TEAD-YAP inh | FBW7 activator | GPR151 ag | MITF inh | GPR151 conf act | GPR119 ag
O=C(Cc1ccc(Cl)cc1)Nc1ccc2oc(-c3ccccc3F)nc2c1 | -13 | 0 | -1 | 2 | . | .
Cn1c2ccc(Br)cc2c2nnc(SCC(=O)Nc3nc4ccccc4s3)nc21 | 0 | 1 | 1 | 9 | . | .
Cc1ccc(C)c(S(=O)(=O)N2c3ccccc3CC2C)c1 (stereo unspecified) | 2 | 0 | 0 | -5 | . | .
COc1ccc2ccccc2c1/C=C1\C(=O)NC(=O)N(c2ccc([N+](=O)[O-])cc2)C1=O | 8 | 0 | 6.7* | 10 | 0 | 0
CN(CCc1ccccc1)C1CCCN(Cc2cccnc2)C1 (stereo unspecified) | 10 | 0 | -1 | 8 | . | .
COc1ccc(N2CCN(CC(O)COc3ccccc3C(C)=O)CC2)cc1 (stereo unspecified) | 9 | 0 | 5.9* | 15 | 0 | 8
O=C(OCc1ccccc1)/C(=C/c1c[nH]c2ccccc12)[N+](=O)[O-] | 8 | 0 | 5.5* | 13 | -1 | -2
COc1ccc(NC(=O)c2ccccc2NC(=O)Nc2ccccc2)cc1 | -26 | 0 | 0 | 5 | . | .
COc1ccc(C(=O)NC(=S)N2CCOCC2)cc1 | 10 | 0 | 6.1* | 0 | -1 | 6
CCCNC(=O)CCNC(=O)c1ccc(F)cc1 | 2 | 0 | 1 | 5 | . | .
Cc1c(C(=O)N2CCN(c3ccccc3Cl)CC2)nnn1-c1nc2c(s1)CCCC2 | 1 | 0 | 9.4* | -6 | 1 | -3
O=[N+]([O-])c1ccc(C2NN=C(Cc3ccccc3)S2)cc1 (stereo unspecified) | -43 | 0 | -1 | -7 | . | .
Cc1c(Cl)cccc1NC(=O)CSCC(=O)Nc1ccc(Br)cc1 | 11 | 0 | 6.4* | 7 | 1 | 18
O=C(Nc1ccc(N2CCOCC2)cc1)C1CCN(c2ccc(Nc3ccccc3)nn2)CC1 | 1 | 0 | 0 | 17 | . | .
O=C(NCc1nc2ccccc2[nH]1)c1ccnc(N2CCOCC2)c1 | -1 | 0 | -1 | 20 | . | .
CCN(CC)C(=O)c1ccc(C(C)(C)C)cc1 | -2 | 0 | 3 | 2 | . | .
Cc1cc(SCc2ccccc2Cl)nc(=O)[nH]1 | -14 | 0 | 7.6* | -9 | 0 | 5
O=c1c2ccccc2nc(SCc2c(F)cccc2Cl)n1C1CC1 | -6 | 0 | 5.1* | -12 | 0 | 8
CCN1CCN(C(=S)Nc2cccc(Cl)c2)CC1 | 6 | 0 | 5.8* | 23 | 0 | -4
Cn1c(-c2cccc([N+](=O)[O-])c2)cnc1NCc1cccc([N+](=O)[O-])c1 | 8 | 0 | -1 | 38 | . | .
CCCCN(CC)C(=O)c1ccc([N+](=O)[O-])cc1 | -1 | 0 | -1 | 11 | . | .
CC(C)c1ccc2nc(SCC(=O)N3CC(=O)Nc4ccccc43)c(C#N)cc2c1 | 8 | 0 | 0 | 19 | . | .
C#CCCCO/N=C1\C[C@@H](O)[C@@H](O)[C@@H]2[C@@H]3C(=O)N([C@@H](C)c4ccccc4)C(=O)[C@@H]3CC[C@H]12 | . | 0 | 9.5* | 14 | 1 | 6
O=C1c2cccnc2C(=O)N1Cc1ccc(S(=O)(=O)N2CCCc3ccccc32)cc1 | 2 | 0 | 5.9* | 6 | 0 | -3
Cc1nonc1N=NN(Cc1ccc([N+](=O)[O-])cc1)c1nonc1C | 8 | 0 | 7.4* | 9 | 0 | -5
Nc1c(S(=O)(=O)O)cc2c3c(cccc13)C(=O)N(CCCO)C2=O | 5 | 0 | 1 | -5 | . | .
c1cnn(-c2ccnc(Nc3ccc(N4CCOCC4)cc3)c2)c1 | -37 | 0 | -3 | -11 | . | .
